# Reference: ChEMBL document CHEMBL2218924, “A broad activity screen in support of a chemogenomic map for kinase signalling research and drug discovery” (Biochem J, 2013)
# Legend:
# [1] = target: Tyrosine-protein kinase SYK (Homo sapiens) (UniProt P43405); conditions: at 10 µM
# [2] = target: T1, Mitogen-activated protein kinase kinase kinase 7 (Homo sapiens) (UniProt O43318); conditions: at 1 µM
# T1 sequence (whole entry): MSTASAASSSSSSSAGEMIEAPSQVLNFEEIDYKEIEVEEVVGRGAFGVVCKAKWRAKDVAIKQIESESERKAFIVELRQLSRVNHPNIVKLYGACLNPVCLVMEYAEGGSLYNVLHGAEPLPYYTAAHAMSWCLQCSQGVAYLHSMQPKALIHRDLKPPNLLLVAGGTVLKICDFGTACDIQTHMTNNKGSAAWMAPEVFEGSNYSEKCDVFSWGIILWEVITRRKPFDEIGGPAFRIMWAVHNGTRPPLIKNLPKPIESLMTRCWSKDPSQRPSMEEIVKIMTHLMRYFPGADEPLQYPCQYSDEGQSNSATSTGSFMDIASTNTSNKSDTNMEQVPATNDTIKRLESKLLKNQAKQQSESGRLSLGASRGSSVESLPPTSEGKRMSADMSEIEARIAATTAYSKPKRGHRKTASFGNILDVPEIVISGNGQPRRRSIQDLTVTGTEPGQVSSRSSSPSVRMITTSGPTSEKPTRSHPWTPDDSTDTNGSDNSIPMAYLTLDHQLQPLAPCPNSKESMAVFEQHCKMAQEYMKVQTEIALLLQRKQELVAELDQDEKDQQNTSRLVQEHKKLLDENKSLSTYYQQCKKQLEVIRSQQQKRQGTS
# [3] = target: T1, Mitogen-activated protein kinase kinase kinase 7 (Homo sapiens); conditions: at 10 µM
# [4] = target: T2, Serine/threonine-protein kinase TAO1 (Homo sapiens) (UniProt Q7L7X3); conditions: at 1 µM
# T2 sequence (whole entry): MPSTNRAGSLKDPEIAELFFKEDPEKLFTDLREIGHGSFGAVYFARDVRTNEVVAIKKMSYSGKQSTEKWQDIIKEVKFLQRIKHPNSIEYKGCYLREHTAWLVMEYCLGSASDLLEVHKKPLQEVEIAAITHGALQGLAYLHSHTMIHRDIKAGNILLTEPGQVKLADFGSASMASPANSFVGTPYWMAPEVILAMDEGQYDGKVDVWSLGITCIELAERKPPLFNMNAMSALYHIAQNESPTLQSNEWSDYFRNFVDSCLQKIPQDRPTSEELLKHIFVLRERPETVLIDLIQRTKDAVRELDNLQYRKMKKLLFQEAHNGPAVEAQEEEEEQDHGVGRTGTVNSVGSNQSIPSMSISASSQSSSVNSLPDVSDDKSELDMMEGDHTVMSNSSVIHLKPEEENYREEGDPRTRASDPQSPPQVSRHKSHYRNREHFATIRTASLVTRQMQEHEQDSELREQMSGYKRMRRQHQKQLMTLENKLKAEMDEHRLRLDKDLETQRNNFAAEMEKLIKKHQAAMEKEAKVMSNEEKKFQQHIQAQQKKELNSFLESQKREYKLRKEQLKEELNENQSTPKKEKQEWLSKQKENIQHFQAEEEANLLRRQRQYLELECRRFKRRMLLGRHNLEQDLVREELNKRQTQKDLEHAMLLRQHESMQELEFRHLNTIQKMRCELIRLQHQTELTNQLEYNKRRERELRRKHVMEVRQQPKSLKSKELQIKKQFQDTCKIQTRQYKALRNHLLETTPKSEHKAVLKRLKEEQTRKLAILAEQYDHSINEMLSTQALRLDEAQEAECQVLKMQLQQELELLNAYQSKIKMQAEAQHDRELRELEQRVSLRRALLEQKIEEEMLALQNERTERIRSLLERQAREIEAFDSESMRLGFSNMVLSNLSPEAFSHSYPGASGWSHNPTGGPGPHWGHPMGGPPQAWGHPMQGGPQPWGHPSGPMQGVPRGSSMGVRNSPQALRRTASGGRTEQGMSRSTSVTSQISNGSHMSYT
# [5] = target: T2, Serine/threonine-protein kinase TAO1 (Homo sapiens); conditions: at 10 µM
# [6] = target: T3, Serine/threonine-protein kinase TAO2 (Homo sapiens) (UniProt Q9UL54); conditions: at 1 µM
# T3 sequence (whole entry): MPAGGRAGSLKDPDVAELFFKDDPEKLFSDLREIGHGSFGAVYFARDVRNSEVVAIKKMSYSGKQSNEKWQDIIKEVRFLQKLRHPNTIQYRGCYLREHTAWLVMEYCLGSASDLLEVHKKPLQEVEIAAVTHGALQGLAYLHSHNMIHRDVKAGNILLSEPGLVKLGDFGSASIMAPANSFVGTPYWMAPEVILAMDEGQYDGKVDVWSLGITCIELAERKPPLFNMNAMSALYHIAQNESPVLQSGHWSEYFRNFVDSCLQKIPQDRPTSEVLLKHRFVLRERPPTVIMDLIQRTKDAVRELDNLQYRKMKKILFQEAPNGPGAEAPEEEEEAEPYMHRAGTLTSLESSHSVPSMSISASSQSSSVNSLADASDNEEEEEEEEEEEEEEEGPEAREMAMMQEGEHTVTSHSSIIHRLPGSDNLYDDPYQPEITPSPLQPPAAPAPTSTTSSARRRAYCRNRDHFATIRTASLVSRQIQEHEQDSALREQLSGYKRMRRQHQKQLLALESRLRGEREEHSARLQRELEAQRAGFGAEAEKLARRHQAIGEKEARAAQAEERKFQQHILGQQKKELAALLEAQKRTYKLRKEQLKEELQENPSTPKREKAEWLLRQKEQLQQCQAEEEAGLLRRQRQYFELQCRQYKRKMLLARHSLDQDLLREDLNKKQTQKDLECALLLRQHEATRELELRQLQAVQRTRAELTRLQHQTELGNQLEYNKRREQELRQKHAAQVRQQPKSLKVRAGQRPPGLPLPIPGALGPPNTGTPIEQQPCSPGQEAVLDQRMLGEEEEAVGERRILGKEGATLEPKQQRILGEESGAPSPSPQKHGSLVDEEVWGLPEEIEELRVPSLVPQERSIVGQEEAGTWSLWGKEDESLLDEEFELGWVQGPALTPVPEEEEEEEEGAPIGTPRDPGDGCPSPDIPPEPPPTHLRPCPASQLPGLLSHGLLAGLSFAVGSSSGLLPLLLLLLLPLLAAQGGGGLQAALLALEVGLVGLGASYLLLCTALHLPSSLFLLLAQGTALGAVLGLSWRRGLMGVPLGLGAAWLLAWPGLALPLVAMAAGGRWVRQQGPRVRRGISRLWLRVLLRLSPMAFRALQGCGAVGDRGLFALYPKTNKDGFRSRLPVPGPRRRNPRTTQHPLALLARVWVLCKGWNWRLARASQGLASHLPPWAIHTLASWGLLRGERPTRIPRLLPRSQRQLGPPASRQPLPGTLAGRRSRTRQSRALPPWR
# [7] = target: T3, Serine/threonine-protein kinase TAO2 (Homo sapiens); conditions: at 10 µM
# [8] = target: T4, Serine/threonine-protein kinase TAO3 (Homo sapiens) (UniProt Q9H2K8); conditions: at 1 µM
# T4 sequence (whole entry): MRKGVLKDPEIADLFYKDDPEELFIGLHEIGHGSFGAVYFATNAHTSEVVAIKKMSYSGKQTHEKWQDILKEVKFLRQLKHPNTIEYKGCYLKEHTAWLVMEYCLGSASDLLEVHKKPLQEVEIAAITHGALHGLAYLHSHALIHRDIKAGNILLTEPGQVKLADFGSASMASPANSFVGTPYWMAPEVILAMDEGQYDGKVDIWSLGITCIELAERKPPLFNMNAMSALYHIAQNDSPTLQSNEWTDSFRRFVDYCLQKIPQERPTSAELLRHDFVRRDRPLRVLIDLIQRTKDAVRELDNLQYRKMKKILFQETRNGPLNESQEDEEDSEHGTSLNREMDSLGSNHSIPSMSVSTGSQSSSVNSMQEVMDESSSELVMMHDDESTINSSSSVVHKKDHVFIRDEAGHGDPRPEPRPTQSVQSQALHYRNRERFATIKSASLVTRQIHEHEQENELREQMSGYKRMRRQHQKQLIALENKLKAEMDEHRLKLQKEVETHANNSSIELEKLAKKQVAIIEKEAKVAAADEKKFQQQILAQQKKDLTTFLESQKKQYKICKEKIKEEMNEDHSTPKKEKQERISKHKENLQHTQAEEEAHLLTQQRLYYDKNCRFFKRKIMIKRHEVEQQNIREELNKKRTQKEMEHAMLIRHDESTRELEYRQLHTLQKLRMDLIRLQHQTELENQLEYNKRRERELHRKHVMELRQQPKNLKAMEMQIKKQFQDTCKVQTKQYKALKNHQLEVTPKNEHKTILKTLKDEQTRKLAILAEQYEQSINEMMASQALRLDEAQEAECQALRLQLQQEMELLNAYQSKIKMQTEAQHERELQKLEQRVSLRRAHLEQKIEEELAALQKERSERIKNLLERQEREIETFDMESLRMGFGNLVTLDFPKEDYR
# [9] = target: T4, Serine/threonine-protein kinase TAO3 (Homo sapiens); conditions: at 10 µM
# [10] = target: T5, Serine/threonine-protein kinase TBK1 (Homo sapiens) (UniProt Q9UHD2); conditions: at 1 µM
# T5 sequence (whole entry): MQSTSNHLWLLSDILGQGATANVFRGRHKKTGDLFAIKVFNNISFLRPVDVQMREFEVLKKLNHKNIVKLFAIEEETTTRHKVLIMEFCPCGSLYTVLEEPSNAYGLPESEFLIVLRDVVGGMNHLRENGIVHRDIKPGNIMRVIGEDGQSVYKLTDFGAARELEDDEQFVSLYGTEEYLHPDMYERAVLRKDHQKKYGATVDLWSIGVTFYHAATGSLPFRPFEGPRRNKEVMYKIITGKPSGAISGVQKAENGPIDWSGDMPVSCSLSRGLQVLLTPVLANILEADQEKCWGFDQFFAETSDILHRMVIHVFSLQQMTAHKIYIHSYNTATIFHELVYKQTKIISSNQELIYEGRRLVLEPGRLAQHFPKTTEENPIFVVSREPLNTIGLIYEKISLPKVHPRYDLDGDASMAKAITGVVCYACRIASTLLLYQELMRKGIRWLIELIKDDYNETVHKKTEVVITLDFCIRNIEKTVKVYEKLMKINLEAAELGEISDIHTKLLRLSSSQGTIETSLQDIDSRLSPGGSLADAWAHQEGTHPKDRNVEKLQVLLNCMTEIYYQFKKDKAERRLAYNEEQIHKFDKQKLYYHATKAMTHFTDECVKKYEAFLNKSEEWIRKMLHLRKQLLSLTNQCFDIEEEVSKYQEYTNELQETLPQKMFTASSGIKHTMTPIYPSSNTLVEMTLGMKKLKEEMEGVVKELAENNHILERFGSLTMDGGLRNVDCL
smiles,measurement,setting,value
Cc1nc2cc3nc(-c4cccs4)cnc3cc2n1C,residual activity,[1],93%
same,residual activity,[2],96%
same,residual activity,[3],100%
same,residual activity,[4],111%
same,residual activity,[5],100%
same,residual activity,[6],113%
same,residual activity,[7],98%
same,residual activity,[8],98%
same,residual activity,[9],95%
same,residual activity,[10],105%
